Results filed as inconclusive are left out. Calls of active or inactive are those of the source. Calls come from the whole dose curve; as a rule, active = well fitted inhibition curve with a large enough effect; inconclusive = small, poorly fitted or top-dose-only effect; inactive = flat fitted curve, though single readings scatter.
Each molecule was assayed against Calcium and integrin-binding protein 1 (Homo sapiens) (UniProt Q99828) (assay: Primary qHTS for Identification of Calcium Integrin Binding Protein 1 (CIB1) Competitor (AID 1508620;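 note: GST tagged CIB1 binding a fluorescein labelled alphaIIb integrin peptide tracer; top concentration of the series differs between compounds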)). Conditions: CIB1-GST / FITC-alphaIIb peptide fluorescence polarization; series mostly up to 114 µM; activity change, negative = inhibition: at the top concentration.
Chain of Calcium and integrin-binding protein 1 (Homo sapiens) (Q99828 whole entry, looked up): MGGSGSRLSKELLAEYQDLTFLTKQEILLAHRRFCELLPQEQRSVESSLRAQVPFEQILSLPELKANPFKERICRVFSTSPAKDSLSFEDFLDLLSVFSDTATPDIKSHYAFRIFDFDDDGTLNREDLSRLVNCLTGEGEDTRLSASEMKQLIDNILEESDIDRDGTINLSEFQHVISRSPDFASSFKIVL
Procedure, shortened: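 CIB1-GST (1 uM final) and compound incubated 15 min at room temperature before adding FITC-alphaIIb peptide tracer (100 nM final). Competition for binding read by fluorescence polarization (ex 480, em 540) after another 15 min at room temperature.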
% is set by controls: 0 for no effect and ±100 for the full control effect.

Row | Compound | activity change, negative = inhibition
1 | C/C=C/C=C/C(=O)O[C@@H]1C=C2COC(=O)[C@]2(O)[C@@]2(C)CCCC(C)(C)[C@H]12 | 4.68% [at 57.7 µM] (inactive)
2 | Nc1nc2c(nc(Br)n2[C@@H]2O[C@@H]3COP(=O)(O)O[C@H]3[C@H]2O)c(=O)[nH]1 | -1.75% (inactive)
3 | COc1ccc(CNc2nc(N(CCO)CCO)nc3c2ncn3C(C)C)cc1 | -4.22% (inactive)
4 | O=C(NC[C@H](O)CN1CCc2ccccc2C1)c1ccnc(NC2CCC2)c1 | 3.22% (inactive)
5 | CCNC(=O)Nc1ccc(-c2nc3c(c(N4CCOCC4C)n2)CCN(C2COC2)C3)cc1 (stereo not drawn) | 4.04% (inactive)
6 | Cc1cc2c(cc1N1C(=O)c3cccc4c(CCCO)ccc(c34)C1=O)n(C)c(=O)n2C | -4.02% [at 30.2 µM] (inactive)
7 | COc1cc(-n2cnc3cc(-c4ccc(Cl)cc4)sc3c2=O)ccc1OCCN1CCCC1 | 5.32% (inactive)
8 | CCNC1(C(N)=O)CN(c2nc(C)nc3c(-c4ccc(Cl)cc4)c(-c4ccccc4Cl)nn23)C1 | 3.18% (inactive)
9 | Cn1ccc(NC(=O)c2cc(Oc3ccc(C(=O)N4CCC4)c(F)c3)c3c(c2)OC(C)(C)C3)n1 | 8.8% (inactive)
10 | CCCSc1nc(N[C@@H]2C[C@H]2c2ccc(F)c(F)c2)c2nnn([C@@H]3C[C@H](OCCO)[C@@H](O)[C@H]3O)c2n1 | -25.3% (inactive)
11 | COc1ccc2cc3c(NC(=O)c4ccco4)nn(C)c3nc2c1 | -6.47% (inactive)
12 | CC(=O)O[C@@H]1C[C@@]2(C)C(CC[C@]3(C)C2CC=C2C4CC(C)(C)CC[C@]4(C(=O)O)CC[C@]23C)C(C)(C)[C@H]1O (stereo partly drawn) | -12% [at 57.7 µM] (inactive)
13 | CC(CCC1(O)OC2CC3C4CC=C5C[C@@H](O[C@@H]6O[C@H](CO)[C@@H](O[C@@H]7O[C@@H](C)[C@H](O)[C@@H](O)[C@H]7O)[C@H](O)[C@H]6O[C@@H]6O[C@@H](C)[C@H](O)[C@@H](O)[C@H]6O)CC[C@]5(C)C4CC[C@]3(C)[C@@]2(O)[C@@H]1C)CO[C@@H]1O[C@H](CO)[C@@H](O)[C@H](O)[C@H]1O (stereo partly drawn) | -0.0505% [at 30.2 µM] (inactive)
14 | CC(=O)O[C@@H]1CC[C@@]2(C)C(CC[C@]3(C)C2[C@H](O)C=C2[C@H]4[C@@H](C)[C@H](C)CC[C@]4(C)CC[C@]23C)[C@@]1(C)C(=O)O (stereo partly drawn) | -10.1% [at 57.7 µM] (inactive)
15 | O=C(c1ccc(Cl)cc1)N1CCN(c2ccnc3cc(Cl)ccc23)CC1 | -4.03% (inactive)
16 | C=CC(C)(C)c1[nH]c2ccccc2c1C[C@@H]1NC(=O)[C@H](C)NC1=O | -8.09% [at 57.7 µM] (inactive)
17 | CCc1cccc(CC)c1-n1c(C=C(C)C)c(C(=O)N2CCNCC2)cc(-c2nc(-c3ccc(C(F)(F)F)cc3)cs2)c1=O | 2.31% [at 57.7 µM] (inactive)
18 | CCCC(=O)C1(c2ccccc2)CCN(C(=O)[C@@H](Cc2ccc(OC)cc2)NC(=O)[C@@H](N)Cc2cncn2C)CC1 | -9.82% (inactive)
19 | C=C(C(=O)OC)[C@@H]1CC=C2C=CC(=O)[C@H](C)[C@@]2(C)C1 | -0.898% (inactive)
20 | CCC(=C(c1ccc(OCCN2CCCC2)cc1)c1ccc(OCCN2CCCC2)cc1)c1ccccc1 | -0.885% (inactive)
21 | C=CC(=O)N1CCC[C@@H](n2nc(-c3cccc(C(=O)Nc4ccc(C(C)C)c(C)c4)c3)c3c(N)ncnc32)C1 | -0.546% (inactive)
22 | O=C(NO)c1ccc(CC(=O)N(CCO)c2ccccc2)cc1 | 3.05% (inactive)
23 | Cc1ccccc1C(C(=O)NC1CCCCC1)N(C(=O)Cn1cnc2ccccc21)c1cccc(F)c1 (stereo not drawn) | 9.23% (inactive)
